# In ChEMBL document CHEMBL4513216, “Probing the Open Global Health Chemical Diversity Library for Multistage-Active Starting Points for Next-Generation Antimalarials” (ACS Infect Dis, 2020):
# In all, about 69,000 compounds went through this assay and about 8,600 (12%) showed an effect of 50% or more. Only a selection was taken, and strong results are over-represented in it overall.
# Tested on: Plasmodium berghei
# Experiment: Screen against P. berghei liver stage (PbLuc), transformed with Luciferase, at 10uM
# Type: functional, HepG2
# Conditions: tested at 10 uM
row,SMILES,INHIBITION [%]
1,Cc1cc(C)n(Cc2ccc(-c3noc(C(=O)NCCCO)n3)cc2)n1,33
2,CC(C)N1CCc2c(C#N)c(NCc3ccco3)n3cnnc3c2C1,37.1
3,c1cnc(-c2nc(CN3CCC(c4ccn[nH]4)CC3)cs2)nc1,12.8
4,C1CC(CN2CCc3c(nnn3CC3CC3)C2COCC2CC2)C1 (centres undefined),43.3
5,O=C(COCc1ccccc1)N1CCCn2cncc2C1,14.5
6,c1cnc2[nH]c(C3CCCC3)c(CN3CCOCC3)c2c1,33.7
7,CCS(=O)(=O)N1CCCC2(COCCN(c3ccccn3)C2)C1 (centres undefined),56.1
8,Cc1ccccc1Oc1ncccc1CNC1CCC1,28
9,Cc1cc(F)ccc1N1CCCC(Nc2nccn3cnnc23)C1=O (centres undefined),25.4
10,CCCc1ccc(S(=O)(=O)Nc2ccc(=O)n(C)c2)cc1,81.1
11,Cc1cnn(CC2CCN(CC(O)c3ccccc3)CC2)c1 (centres undefined),33
12,CC(=O)N1CCc2c(nc(N(C)C)nc2NCCc2cccs2)C1,63.8
13,COc1ccc(CNC(C)c2cccc(Br)c2)c(OC)c1OC (centres undefined),70.5
14,CC(C)N1CCC(c2nccnc2Nc2cnccn2)CC1,23.9
15,COc1cc(/C=C/c2ncc(C(=O)O)s2)cc(Cl)c1O,-20.9
16,COc1ccc(CNCC2CNc3ccnn3C2)cn1 (centres undefined),25.1
17,COCC1CC2(CCN(c3ccc(C)nn3)CC2)CN1C(C)C (centres undefined),16.8
18,CN(C)C(=O)NC1COC2(CCN(C(=O)Nc3ccccc3)CC2)C1 (centres undefined),42.1
19,CCC1=N[C@@]2(CC[C@@H]3CN(Cc4ccccc4C)C[C@@H]32)C(=O)N1,37.8
20,COc1cccc(CN2C[C@@H]3COC[C@]3(CN3CCOCC3)C2)c1,29.9
21,Cc1cc(NC2CC3(CCN(Cc4csc(C)n4)C3)C2)ncn1 (centres undefined),-31.1
22,CCOC(=O)CSc1nnc([C@@H](N)CC(C)C)o1,12.3

row,SMILES,INHIBITION [%]
1,Cc1noc(C)c1CN(C)c1ncnc2ccccc12,35.6
2,CC(C)OCC(=O)N1CCC(c2ncncc2-c2ccnc(N)c2)C1 (centres undefined),8.12
3,CC(C)CCn1cc(C(C(=O)O)N2CCC(c3ccncc3)CC2)cn1 (centres undefined),23.9
4,COCCN1CCCC(c2nccnc2-c2cccc(Cl)c2)C1 (centres undefined),12.75
5,O=C(c1ccc(Cn2cc(Br)cn2)cc1)N1CCOCC1,37.7
6,CSC1(CNC(=O)N(C)Cc2ccc(C)s2)CCOCC1,57.3
7,CCc1nc(C2CCCN2C(=O)c2ccc3c(c2)nnn3CC)no1 (centres undefined),2.61
8,O=C(C1CCOCC1)N1CCO[C@H]2[C@H](OCC3CC3)CC[C@@H]21,-37.4
9,Cn1ccn2ncc(C(=O)NCc3cccnc3N3CCCC(O)C3)c12 (centres undefined),28.8
10,CC(C)c1nc(CNC2CCN(C(=O)OC(C)(C)C)CC2)cs1,47
11,COCCNC(=O)N1CCN(c2cc(F)ccc2F)CC1,8.7
12,CCc1nccn1-c1cccc(C2CCN(C(=O)COC)CC2)n1,20.8
13,O=C(Nc1cccc(C(=O)OCC2CCCN2)c1)c1ccoc1 (centres undefined),-97.2
14,FC(F)(F)c1cccc(OC2CCN(Cc3ccccn3)CC2)c1,40.7
15,CCc1nc(C2CCCN(C(=O)NC(C)C)C2)no1 (centres undefined),13.6
16,COc1ccc(-c2nc3c([nH]2)CCNC3C(=O)O)c2ccccc12 (centres undefined),55.4
17,O=C(CN1CCN(CCO)CC1)NCc1ccc(Cl)s1,53.8
18,O=C(CC1CCN(c2ncnc3ccccc23)CC1)N1CCCC1,53.2
19,Cc1ccc(N2CC[C@@H]3O[C@@H](COCc4cccnc4)CC[C@@H]32)nn1,4.02
20,CCN1C(=O)C[C@@H]2[C@@H]1CCN2S(=O)(=O)Cc1ccc(C)cc1,-17.1
21,O=C(C1CCC1)N1CCC2(COCc3cnc(N4CCOCC4)nc32)C1 (centres undefined),-4.56
22,Cc1n[nH]c(SCCNC2CCN(c3nc4ccccc4s3)CC2)n1,50.2

row,SMILES,INHIBITION [%]
1,COC(=O)c1ccc(CNCc2cn(C)nc2C)cc1,70.8
2,Cc1cc(OC(F)F)c(C(=O)N2CCC(CN(C)C)CC2)s1,-9.44
3,Cc1ccc(-c2nn(-c3cccc(F)c3)cc2CN(C)CCO)o1,65.7
4,Cc1cccc(-c2ccc3nc(C4CCN(CC5CC5)CC4)nn3c2)c1,46.8
5,O=C1COc2ccc(C(=O)NS(=O)(=O)c3ccccc3F)cc2N1,14.1
6,CCOC(=O)CSc1nnc([C@@H](N)C(C)C)o1,2.49
7,COc1ccc(CCN(C)C(C(=O)O)c2ccc(F)c(C)c2)cc1OC (centres undefined),16.7
8,CCn1ccnc1CN1CCCN(C(=O)c2cnn(C)c2)CC1,-21.21
9,CC(C)C(=O)N1CCCC(Cc2cccnc2)C1 (centres undefined),16.2
10,COc1ccc(NC(=O)c2nc3ccccc3n(C)c2=O)c(OC)c1,3.19
11,CCn1cc(NC(=O)C2CCN(CC(=O)NC(C)(C)CC)CC2)cn1,10
12,Cc1cnc(N2CCN(C(C)C(N)=O)CC2)nc1 (centres undefined),19
13,Cc1ncc(CN2CCc3c(nc(-c4ccccn4)[nH]c3=O)C2)n1C,31.6
14,Cc1nc(NC(=O)C2CCCN(C(N)=O)C2)sc1-c1ccccc1 (centres undefined),34.1
15,Cc1cc(O)cc(=O)n1CCCC(=O)Nc1n[nH]c2cccc(F)c12,5.03
16,COC1CCCN(C(=O)NCC(F)F)C1 (centres undefined),26.4
17,CCNC(=O)[C@@H]1C[C@H](N)CN1C(=O)Cc1cc(C)ccc1C,-1.91
18,CN1CCCCC1c1ncc2c(n1)CCN(CCCc1ccccc1)C2 (centres undefined),26.8
19,CC(NCc1cccc(C#N)c1)c1ccccn1 (centres undefined),-21
20,COc1ccccc1CCN(C)Cc1nc(N)nc(N(C)C)n1,34.1
21,COc1ccccc1C(=O)N1CCOCC1c1c(C)n[nH]c1C (centres undefined),-34.8
22,CCc1ccc(C(=O)N2CCCN(Cc3csc(CC)n3)CC2)o1,-7.25

row,SMILES,INHIBITION [%]
1,CC(=O)NC1CCN(c2nc(N)nc3c2CCCC3)C1 (centres undefined),46.6
2,O=C(c1ccncc1Cl)N1CCN(Cc2ccco2)C(CCO)C1 (centres undefined),16.2
3,O=C1[C@@H]2CC[C@@H](CN(Cc3ccccc3OC(F)F)C2)N1CC1CC1,18.5
4,O=C(NCc1nnc2n1C(C(=O)NC1CC1)CC2)c1ccc(Cl)cc1Cl (centres undefined),44.9
5,CNc1ncc(CN(C)c2ncnc3onc(C)c23)cn1,62.9
6,COc1ccc2cc(NC(=O)CCNc3nc(C)cc(C)n3)cnc2c1,73
7,COCCO[C@H]1CCN(C(=O)c2ccc[nH]2)[C@H]1Cc1ccncc1,42.6
8,OC1(CNCCN2CCCc3ccccc32)CCNC1 (centres undefined),9.55
9,CCNc1ncc(C(=O)NC2CCSC2)cn1 (centres undefined),37.7
10,Cc1ccccc1C1CCCN1Cc1nc2c(cnn2C)c(=O)[nH]1 (centres undefined),-52.5
11,Cn1cccc1C(=O)N1CCn2cc(CN3CCCC3)nc2C1,52
12,Cc1c(Cl)cc(C(=O)NCCc2ncnn2C)cc1Cl,42
13,Cc1csc(CN2C[C@H](NC(=O)C3CCOCC3)[C@@H](C(C)C)C2)n1,42.5
14,CC[C@H]1N(Cc2ccc(OC)cc2)CCC[C@]12CCC(=O)N2C,6.27
15,Cc1ccc(-n2ncc(C(=O)NC3CCCCC3)c2N)cc1,66.5
16,Cc1nc(-c2cccnc2)ncc1C(=O)N1CCCCC(N)C1 (centres undefined),55.6
17,c1coc(COCc2ncn3c2CN(Cc2cccs2)CCC3)c1,56.7
18,Cc1ccccc1C(=O)N1CCCn2nnc(Cn3cccn3)c2C1,-16.9
19,CN(Cc1cccnc1)CC1CC12CCN(Cc1nccs1)CC2 (centres undefined),45.8
20,COc1coc(CN2CCCC3(CCC(=O)N(CC4CC4)C3)C2)cc1=O (centres undefined),33.2
21,Fc1cnc(N2CCCC3(CN(Cc4ccncc4)CCO3)C2)nc1 (centres undefined),1.71
22,O=C(NCc1cccnc1)NC1CCC2(CCC(=O)N2CC2CC2)CC1 (centres undefined),40.3

row,SMILES,INHIBITION [%]
1,CC(O)c1cccc(N2CCC3(CC2)Nc2ccccc2NC3=O)n1 (centres undefined),0.705
2,Cc1ccc(NC(=O)c2cnc(N3CCN(C)CC3)nc2C)cc1C,43.8
3,O=C(CSCC1CC1)N1C[C@H]2CC[C@@H](C1)N(Cc1ccccn1)C2=O,17
4,Cc1cc(C(=O)N2CCCC2c2noc(C(C)C)n2)c(C)o1 (centres undefined),4.52
5,CCN1C[C@H]2CCN(C(=O)Nc3ccccc3C)CC[C@H]2S1(=O)=O,50.6
6,O=C(NCC1(O)CCCC1)c1ccc2nsnc2c1,-47
7,CN(C)c1cc(CNC(=O)c2cccc(F)c2)ccn1,24
8,Cc1nn(C)c(C)c1CC(=O)NCc1cccnc1OC1CCCC1,29.8
9,Cc1cn2nc(N3CCCC3Cn3cccn3)sc2n1 (centres undefined),-12.1
10,COCCCN1CCCN(C(C)c2nc(C3CC3)no2)CC1 (centres undefined),54.9
11,Cc1nc(C)c(CC(=O)NCc2ccc(F)cc2)s1,-2.39
12,COC[C@]12COC[C@H]1CN(Cc1ccc3c(c1)OCO3)C2,35.8
13,COCCN(CCOC)C(=O)c1cnn(C)c1C,90.7
14,CSc1ncc(C(=O)N2C[C@@H]3CC[C@H]2CN(S(=O)(=O)N(C)C)C3)cn1,-9.92
15,CN(C)c1nccnc1C1CCCN(c2cnccn2)C1 (centres undefined),7.75
16,Cc1nn(C)c2c(NCc3ccc(F)cc3)nc(C3CC3)nc12,56.9
17,Cc1cccc(CN2C[C@@H]3CN(C(=O)C4CC=CC4)C[C@@H]3C2=O)n1,14.9
18,COc1ncc(C2(O)CCN(Cc3ccc(F)c(F)c3)CC2)c(OC)n1,57.5
19,COc1cccc(CN(C)Cc2cccc(C#N)c2)c1OC,-3.19
20,O=C(c1cnccn1)N1CCN(CC2CC2)c2ncccc2C1,-21.1
21,N#CCCCOc1cccc(CN2CCCC2c2ccc[nH]2)c1 (centres undefined),43.1
